# PMC4336329 (PLoS ONE, 2015)
# About 14,000 (4.5%) of roughly 310,000 compounds showed an effect of 50% or more. The effect is printed as a negative number. The entries come from a sample that favours strong results as a whole.
# Biological target: human ether-à-go-go-related gene (hERG) potassium channel (human, UniProt Q12809)
# Test: primary screen, population patch clamp on CHO cells stably expressing hERG; higher = less effect of the substance
# 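Note: peak tail current of the secondary pulse compared with the same well before compound.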
# Chain of human ether-à-go-go-related gene (hERG) potassium channel (Q12809 whole entry, looked up): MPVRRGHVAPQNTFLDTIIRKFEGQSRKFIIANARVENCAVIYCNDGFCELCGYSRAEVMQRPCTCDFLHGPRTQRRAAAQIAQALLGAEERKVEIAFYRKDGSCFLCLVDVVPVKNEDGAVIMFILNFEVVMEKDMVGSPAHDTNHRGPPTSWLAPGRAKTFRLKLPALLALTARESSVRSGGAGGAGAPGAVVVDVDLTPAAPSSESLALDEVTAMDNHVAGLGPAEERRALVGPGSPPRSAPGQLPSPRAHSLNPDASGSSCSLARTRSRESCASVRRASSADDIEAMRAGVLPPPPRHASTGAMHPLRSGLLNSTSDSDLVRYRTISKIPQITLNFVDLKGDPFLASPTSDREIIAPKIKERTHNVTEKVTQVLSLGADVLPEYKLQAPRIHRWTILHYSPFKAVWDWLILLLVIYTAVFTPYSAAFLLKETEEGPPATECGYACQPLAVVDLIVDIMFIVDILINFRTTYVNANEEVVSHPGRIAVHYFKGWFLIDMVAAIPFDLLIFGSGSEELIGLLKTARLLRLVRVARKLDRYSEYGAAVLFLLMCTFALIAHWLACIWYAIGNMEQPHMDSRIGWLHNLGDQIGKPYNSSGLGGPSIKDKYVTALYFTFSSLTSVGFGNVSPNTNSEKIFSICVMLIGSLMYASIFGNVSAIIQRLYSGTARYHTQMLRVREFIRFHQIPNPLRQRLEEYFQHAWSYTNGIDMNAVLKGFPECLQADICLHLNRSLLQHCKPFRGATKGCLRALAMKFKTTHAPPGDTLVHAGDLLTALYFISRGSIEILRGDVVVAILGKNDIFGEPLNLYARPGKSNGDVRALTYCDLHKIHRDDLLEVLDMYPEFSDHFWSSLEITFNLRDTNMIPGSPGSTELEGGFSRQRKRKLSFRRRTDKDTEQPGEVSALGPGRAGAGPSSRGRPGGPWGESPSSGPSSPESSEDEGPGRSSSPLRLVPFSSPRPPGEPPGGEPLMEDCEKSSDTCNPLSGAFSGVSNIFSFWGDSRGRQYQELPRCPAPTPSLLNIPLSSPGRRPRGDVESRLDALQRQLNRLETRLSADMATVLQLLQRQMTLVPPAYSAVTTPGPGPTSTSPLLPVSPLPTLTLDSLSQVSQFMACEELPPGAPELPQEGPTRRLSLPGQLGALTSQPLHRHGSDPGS
row,SMILES,"hERG current change (%, negative = inhibition) at 10uM [%]"
1,S=C(NC1CCCCC1)N1CCc2ccccc2C1,-5.33
2,CC1CCN(CCCn2c(SCC(=O)Nc3ccccc3Cl)nc3ccccc3c2=O)CC1,-70.8
3,CC(C)CCn1c(=O)c2ccccc2n2c(CN3C(=O)NC4(CCC(C)CC4)C3=O)nnc12 (stereo not shown),-72.1
4,CN1C(C(=O)NCCc2cccs2)CC2Cn3c(nc4ccccc43)C21 (stereo not shown),-27.3
5,N#Cc1nc(-c2ccccc2)oc1N1CCC(C(N)=O)CC1,9.26
6,Cc1ccsc1C(=O)C1CCCN(Cc2cnc(N(C)C)s2)C1 (stereo not shown),-9.23
7,Cc1cccc(CN2CCc3c([nH]c4ccccc34)C2C(C)(C)C)n1 (stereo not shown),3.57
8,CCOC(=O)C1CCCN(C(=O)/C=C/c2cccc([N+](=O)[O-])c2)C1 (stereo not shown),-41.8
9,COc1ccc(SC[C@H](Cc2ccccc2)N2CC[C@@H](O)CCC2=O)cc1,-8.62
10,O=C(NCCN1CCOCC1)C1CC(=O)N(c2ccc(F)c(Cl)c2)C1 (stereo not shown),-3.45
11,CC1CCC(NC(=O)c2nn(C)c3c2CSc2ccccc2-3)CC1 (stereo not shown),3.11
12,Cc1cccc(C)c1NC(=O)CSc1nnc(-c2ccco2)c(-c2ccco2)n1,-67.1
13,O=C(Nc1cccc(-n2cnnn2)c1)C1CCCN(Cc2cccc(C(F)(F)F)c2)C1 (stereo not shown),-59.8
14,O=C(CSc1ncnc2[nH]ncc12)Nc1nc(-c2ccc(F)c(F)c2)cs1,44.7
15,O=C(CN1CCN(c2ccccc2)CC1)c1c[nH]c2ccccc12,-0.617
16,COCCCN1C(=O)/C(=C\c2cccs2)C(C(=O)OC)=C1C,-31.9
17,O=C(COc1ccc(S(=O)(=O)N2CCCCC2)cc1)N1CCOCC1,3.54
18,O=C(COC(=O)/C=C/c1cccc(F)c1)Nc1ccc2[nH]c(=O)[nH]c2c1,9.96
19,COc1ccc(CN(C)C(=O)COC(=O)c2ccc3c(c2)OCO3)cc1OC,-3.84
20,O=C(NCc1ccccc1)c1ccc2nc(-c3ccco3)c(-c3ccco3)nc2c1,-10.7
21,CC(C)CNC(=S)N1CCC(NC(=O)c2ccco2)CC1,-65.7
22,Cn1nc(C(=O)NC2CCCCC2)c2ccccc2c1=O,-15.3

row,SMILES,"hERG current change (%, negative = inhibition) at 10uM [%]"
1,COC(=O)[C@@]12CCCN1[C@H](c1ccc(-c3ccc(OC)cc3)c(OC)c1)[C@@H]1C(=O)N(C)C(=O)[C@@H]12.O=C(O)C(F)(F)F,-9.37
2,COc1cc(/C=N/NC(=O)Cc2ccccc2)cc([N+](=O)[O-])c1O,10
3,O=C(CN1C(=O)NC(Cc2ccccc2)C1=O)Nc1ccccc1 (stereo not shown),6.7
4,CCOC(=O)N1CCC(NC(=O)CN(c2ccc(C(C)C)cc2)S(=O)(=O)c2c(C)nn(C)c2C)CC1,-10.3
5,c1ccc(CCNc2ncnc3ccccc23)cc1,-43.2
6,CCN(CC)c1ccc(C(=O)N/N=C(\C)c2ccc(OC)c(OC)c2)cc1,3.53
7,CCOc1ccc(NC(=O)C(C)Oc2ccc(C#N)cc2)cc1S(=O)(=O)N1CCCC1 (stereo not shown),-62.1
8,CN1CCC(OC(=O)Cc2ccccc2)CC1.Cl,5.22
9,COc1ccc(CNC(=O)c2cc(S(=O)(=O)N3CCCC3)cn2C)cc1,13.2
10,Cc1ccccc1NS(=O)(=O)c1cc(C(=O)NCc2ccco2)ccc1C,-20.3
11,Cc1cc(C)n(-c2ccc(C(=O)Nc3cccc([N+](=O)[O-])c3)cc2)n1,40.2
12,O=C1C(C2=NC(c3ccccn3)C3C(=O)N(c4ccc(Cl)cc4Cl)C(=O)C23)=C(O)c2ccccc21 (stereo not shown),-4.11
13,COCCNC(=O)Nc1ccc2nc(-c3ccco3)c(-c3ccco3)nc2c1,4.08
14,Cc1ccc(-n2cnc3c(sc4nccc(N(C)C)c43)c2=O)cc1,-16.4
15,CCOC(=O)Cn1c2c(c(=N)c3ccccc31)CCC2.Cl,4.06
16,C=CCc1ccc(OCC(O)COc2ccc(CC=C)cc2OC)c(OC)c1,-24.5
17,O=C(NCC(c1ccco1)N1CCCC1)c1ccc(Cl)cc1 (stereo not shown),-22.8
18,CCOC(=O)N1CCC(N2C(=O)c3ccccc3C2Nc2ccccc2C)CC1 (stereo not shown),-46.5
19,Cc1c(OCC(=O)N2CCC(C(N)=O)CC2)ccc2c3c(c(=O)oc12)CCC3,7.25
20,CC1(/[N+]([O-])=C/c2ccccc2F)CCCCC1=O (stereo not shown),25.2
21,CCn1c(/C=C/Nc2ccccc2)[n+](CC)c2ccc(C(=O)OCC(F)(F)F)cc21.[I-],-81.6
22,CCCCOc1ccc(C(=O)OC2CC(C)N(C)CC2C)cc1 (stereo not shown),-25.4

row,SMILES,"hERG current change (%, negative = inhibition) at 10uM [%]"
1,CN(C)S(=O)(=O)c1cc(C(=O)OCCn2cnc3c2c(=O)n(C)c(=O)n3C)ccc1Cl,-39.7
2,COC(=O)c1ccc2c(=O)[nH]c(CCl)nc2c1,10.7
3,O=C(CN(C1CCCCC1)S(=O)(=O)c1ccc(Br)cc1)NCc1ccncc1,-72.9
4,Nc1nc(CN2CCN(C(=O)c3ccco3)CC2)nc(Nc2cccc(Cl)c2)n1,-78.6
5,O=C(NC1CC1)C1=C[C@@H](c2ccccc2)C[C@@H](OCc2ccc(CO)cc2)O1,-38.3
6,CCc1cc(C(=O)c2ccc(OC)cc2)c(NC(=O)CN2CCCCC2)s1,5
7,COc1ccc(-n2nnc3c(SCC(=O)Nc4ccccc4F)ncnc32)cc1,18.9
8,COc1ccc(/C=N/Nc2nc(-c3cccnc3)nc3ccccc23)cc1OC,-22.2
9,O=C(Cc1ccccc1[N+](=O)[O-])NCc1ccc(Cl)cc1,5.25
10,Cn1cc(Br)c(C(=O)N/N=C/c2cccc(OC3CSC3)c2)n1,-2.36
11,O=C(Nc1cc(Cl)ccc1N1CCCC1)C1=NN(c2ccccc2)C(=O)CC1,-16.9
12,CC(=O)C(C)n1c(CN(C)Cc2ccccc2)nc2c1c(=O)n(C)c(=O)n2C (stereo not shown),-5.4
13,CCc1nnc(NC(=O)CCC(=O)NC2CCCCC2)s1,15.8
14,CC(C)OCCCn1c(=O)c2ccccc2n2c(CCC(=O)NCc3ccccn3)nnc12,-14.4
15,CCN(CC)c1ccc(-c2sc(Nc3ccccc3)n[n+]2-c2ccc(F)cc2)cc1.[Cl-],-71.6
16,O=C(C1CC(=O)N(c2ccc(F)cc2)C1)N1CCN(c2ccccc2)CC1 (stereo not shown),-58.3
17,COc1ccc(CSCCc2n[nH]c(=S)n2-c2ccccc2)cc1,20.1
18,CCOC(C(=O)OCC(O)CN(CC)CC)(c1ccccc1)c1ccccc1.Cl (stereo not shown),-5.25
19,COc1cccc(O)c1CN1CCC(C(=O)Nc2ccc(-c3cccc(C)c3)cc2)CC1,-11.2
20,COC(=O)c1c(NC(=O)C(C)C)sc2c1CCN(Cc1ccccc1)C2.Cl,-38.4
21,Cc1ccc(Nc2nc(N)nc(CN3CCN(Cc4ccccc4)CC3)n2)cc1Cl,-76.4
22,O=C(NCc1ccc2c(c1)OCO2)c1ccc(Br)cc1,-19.8

row,SMILES,"hERG current change (%, negative = inhibition) at 10uM [%]"
1,COc1ccccc1-c1ccc(=O)n(CC(=O)NC2CCc3ccccc32)n1 (stereo not shown),5.88
2,COc1ccc2cc(OCC(=O)NNC(=O)Nc3ccc(C(C)=O)cc3)ccc2c1,9.54
3,O=C(C1CCN(S(=O)(=O)c2ccc(-n3cnnn3)cc2)CC1)N1CCCCC1,-30.1
4,CCN1C(=O)[C@H]2[C@@H](c3ccc(C)cc3)N3C(=O)N(c4ccc(C(F)(F)F)cc4)C(=O)[C@@]3(CC(C)C)[C@H]2C1=O,14.6
5,CCCN1CCC(=O)N([C@H](CSc2ccc(Br)cc2)c2ccccc2)CC1,-76.2
6,O=C(NC1CCCCC1)C(c1ccc2ncccc2c1)N(Cc1ccc(F)cc1)C(=O)c1cccs1 (stereo not shown),-22
7,Cc1ccccc1N=C1N=C(N)c2ccccc21,-2.13
8,CCOc1ccc2[nH]c(=O)c(CN(CCOC)C(=O)N3CCOCC3)cc2c1,13.5
9,COc1ccc(CN2CCCC(C(=O)N(C)Cc3ccccc3)C2)cc1OC.O=C(O)C(=O)O (stereo not shown),-71.1
10,O=C(O)C(=O)O.c1cncc(CNCCc2ccc3c(c2)OCO3)c1,8.84
11,CCN(CC)CCC(c1cc(OC)c(OC)c(OC)c1)c1c(OC)cc(OC)c2c(-c3ccccc3)cc(=O)oc12 (stereo not shown),-16.8
12,COc1cccc(SCC2(O)CCN(C(=O)c3ccc(Cl)cc3)CC2)c1,-69
13,CCN(CC)C(=O)c1cccc(C)c1,0.757
14,CC(=O)NCCC(=O)Nc1cc(S(=O)(=O)N2CCCCC2)ccc1N1CCCCC1,-5.37
15,COc1ccc(-c2cc(=O)oc3cc(OCC(C)=O)ccc23)cc1,-74.6
16,COc1ccc(-c2noc(N3CCC(C(=O)NCc4ccc(F)cc4)CC3)n2)cc1,-20.4
17,CCOc1ccc(CN2CCN(Cc3ccon3)CC2CCO)cc1 (stereo not shown),-62.8
18,CC(=O)c1cccc(NC(=O)C(C)OC(=O)c2cc(=O)[nH]c3ccccc23)c1 (stereo not shown),-0.987
19,O=C(NCCN1CCOCC1)c1ccc(Cl)c(Cl)c1,-2.39
20,COc1cc(CN2CCN(CC3CC3)CC2CCO)cc(OC)c1 (stereo not shown),2.79
21,Cc1c(Cl)c([N+](=O)[O-])nn1Cc1ccc(C(=O)N/N=C\c2cccc(Br)c2)o1,-38.7
22,COc1cccc(N=Nc2c(N)[nH]n3c(=O)c4c(nc23)CCCC4)c1,12.2
